Experimental data as given in PubChem BioAssay (NCATS).
Inconclusive results are not listed. The source made the active and inactive calls. Unless noted, calls follow the shape of the dose curve; as a rule, active = well fitted curve in the direction sought with a large enough effect; inconclusive = small, poorly fitted or top-dose-only effect, or another doubt; inactive = no such curve, though single readings can be large; an effect the other way counts as inactive or inconclusive.

Assays:
[1] = Cellular Toxicity (caspase-3) HepG2 (AID 654); settings: HepG2 caspase-3 activation, luminescence, 0% = DMSO only, 100% = tamoxifen; series mostly up to 92.2 µM;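 also: cells exposed to compound for 16 hours before reading; 0% = DMSO alone and 100% = caspase signal from 100 µM tamoxifen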
Procedure, shortened: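 HepG2 cells (1500/well) in complete medium were treated with compounds for 16 hr at 37 °C. Caspase-3/7 activity was then read as luminescence from peptide-aminoluciferin cleavage. AC50 came from Hill fits, normalized to DMSO and 100 uM tamoxifen.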

[2] = Cellular Toxicity (caspase-3) Jurkat (AID 655); settings: Jurkat caspase-3 activation, luminescence, DMSO = 0%, tamoxifen = 100%; series mostly up to 92.2 µM;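 also: cells exposed to compound for 16 h at 37 °C before reading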
Procedure, shortened: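 Caspase 3/7 activation is scored as increased luminescence in Jurkat cells cultured with compound for 16 hours in complete medium. AC50 values come from Hill fits of qHTS concentration-response data normalized to DMSO and 100 uM tamoxifen controls.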

[3] = Cellular Toxicity (caspase-3) HUV-EC-C (AID 656); settings: HUV-EC-C cells, caspase-3 activation (apoptosis), vehicle = 0, 100 µM tamoxifen = 100%; series mostly up to 92.2 µM
Procedure, shortened: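 Read-out: luminescence proportional to caspase 3/7 activity, measured 20 min after adding Caspase-Glo 3/7 reagent. Cells (HUV-EC-C) had received compound for 16 hr at 37°C. Increases relative to DMSO and 100 uM tamoxifen gave concentration-response AC50 values.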

[4] = Cellular Toxicity (caspase-3) SHSY5Y (AID 657); settings: SH-SY5Y caspase-3 activation, DMSO zero, 10 µM staurosporine = 100%; series mostly up to 91.7 µM
Procedure, shortened: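 Cells plated and incubated 5 h at 37 °C, dosed over a concentration range, incubated 16 h, then given Caspase-Glo 3/7 reagent for 1 h at room temperature before luminescence reading. Staurosporine (10 uM) defined full stimulation.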

[5] = Cellular Toxicity (caspase-3) BJ (AID 658); settings: BJ fibroblasts, luminescence, normalized: DMSO 0%, staurosporine 100%; series mostly up to 91.7 µM
Procedure, shortened: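 Readout: Caspase-Glo 3/7 luminescence increase in BJ cells after 16 hr treatment at 37 °C. Staurosporine and tamoxifen served as positive controls; AC50 values came from Hill modelling of data normalized to DMSO and 10 uM staurosporine.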

[6] = Cellular Toxicity (caspase-3) MRC-5 (AID 659); settings: MRC-5 cells, luminescence, normalized: DMSO 0%, 10 µM staurosporine 100%; series mostly up to 91.7 µM
Procedure, shortened: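 Concentration-dependent caspase 3/7 activation is measured in human normal lung fibroblasts (MRC-5) following 16-hour treatment. AC50 values come from standard Hill-equation modeling of luminescence normalized to DMSO and 10 uM staurosporine.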

[7] = Cellular Toxicity (caspase-3) Mesangial (AID 660); settings: mesangial cells, normalized: DMSO 0%, 100 µM tamoxifen 100%; series mostly up to 91.7 µM;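 also: cells exposed to compound for 16 h before the caspase read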
Procedure, shortened: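 Human renal glomerular mesangial cells (1000/well) were treated with compounds for 16 h at 37 °C in complete medium, then caspase 3/7 activity was read by Caspase-Glo luminescence. Data were normalized to DMSO and 100 uM tamoxifen; AC50 from Hill fits.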

[8] = Cellular Toxicity (caspase-3) SK-N-SH (AID 661); settings: SK-N-SH caspase-3 activation, qHTS, DMSO as zero, staurosporine as full; series mostly up to 91.7 µM
Procedure, shortened: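 SK-N-SH human neuroblastoma cells (1500/well) were treated with compounds for 16 hr at 37 °C in complete medium; caspase 3/7 activity was read by Caspase-Glo luminescence. AC50 came from Hill fits of data normalized to DMSO and 10 uM staurosporine.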

[9] = Cellular Toxicity (caspase-3) H-4-II-E (AID 663); settings: H-4-II-E rat hepatoma, scaled: DMSO 0%, 100 µM tamoxifen 100%; series mostly up to 92.2 µM;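 also: cells exposed to compound for 16 hr before readout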
Procedure, shortened: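 Apoptosis induction is scored as increased luminescence from caspase 3/7 substrate cleavage in rat hepatoma H-4-II-E cells exposed to compound for 16 hr. Activity is scaled between DMSO and 100 uM tamoxifen.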

[10] = Cellular Toxicity (caspase-3) Hek293 (AID 664); settings: HEK293 caspase-3 activation, DMSO = 0%, 100 µM tamoxifen = 100%; series mostly up to 92.2 µM;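 also: cells exposed to compound for 16 h at 37 °C before readout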
Procedure, shortened: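 HEK293 cells were exposed to compounds in complete medium for 16 hr at 37 °C, then caspase-3/7 activity was read by Caspase-Glo 3/7 luminescence after 20 min at room temperature. Data normalized to DMSO and 100 uM tamoxifen; AC50 from Hill fits.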

[11] = Cellular Toxicity (caspase-3) N2a (AID 665); settings: N2a cells, luminescence, normalized: DMSO 0%, 10 µM staurosporine 100%; series mostly up to 92.2 µM;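 also: compound exposure lasted 16 h at 37 °C before readout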
Procedure, shortened: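 Mouse N2a neuroblastoma cells (1500/well) were treated with compounds for 16 h at 37 °C, then caspase-3/7 activity was read by Caspase-Glo luminescence after 1 h at room temperature. Data were normalized to DMSO and 10 uM staurosporine; AC50 from Hill fits.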

[12] = Cellular Toxicity (caspase-3) NIH 3T3 (AID 666); settings: NIH 3T3 caspase-3 activation, apoptosis/toxicity, 0% DMSO, 100% is 100 µM tamoxifen; series mostly up to 92.2 µM;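 also: caspase signal read after 16 h compound exposure; 0% = DMSO basal and 100% = 100 µM tamoxifen stimulation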
Procedure, shortened: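 Mouse NIH 3T3 fibroblasts (1000 cells/well) were treated with compound for 16 hr at 37°C in complete medium; caspase-3/7 activity was read by Caspase-Glo luminescence. Normalized to DMSO and 100 uM tamoxifen; AC50 from Hill fits.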

[13] = Cellular Toxicity (caspase-3) Renal Proximal Tubule (AID 667); settings: renal proximal tubule cells, primary cells freshly taken from rat, solvent-only wells 0%, staurosporine 100%; series mostly up to 91.7 µM;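 also: cells exposed to compound for 16 hours at 37 °C before detection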
Procedure, shortened: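 In qHTS format, rat primary proximal tubule cells seeded at 1000 per well are exposed to compounds for 16 hours at 37 °C. An increase in Caspase-Glo 3/7 luminescence indicates caspase activation.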

[14] = qHTS assay for small molecule disruptors of the mitochondrial membrane potential - 5 hr assay (AID 651755; calls by dose curve; also: % is scaled to controls: 0 for no effect and ±100 for the full control effect; nearly all actives have a fitted effect of over 40% in size); settings: JC-1-type ratio dye; series mostly up to 92.2 µM
Procedure, shortened: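 HepG2, 2,000 cells/well, overnight attach; cpd or DMSO 5 hr, 37C/5% CO2; Mito-MPS 30 min 37C; fluor 490/535 + 540/590 nm.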

[15] = biological target: Tumor necrosis factor (Homo sapiens) (UniProt P01375); test: qHTS assay to identify small molecules that stimulate Tumor Necrosis Factor-alpha (TNF-alpha) secretion (AID 651757; active = well fitted curve in the direction sought with a large enough effect in the signal ratio; the % refers to the signal ratio; also: 0% is about no effect); settings: Human cells, HTRF 665/615 ratio; series mostly up to 92.2 µM
Procedure, shortened: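 THP-1 cells were exposed to compounds for 17 hrs at 37 C, after which secreted TNF-alpha was measured by homogeneous HTRF (TR-FRET) using cryptate- and XL665-labeled anti-TNF-alpha antibodies, read after 3 hr at room temperature.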

[16] = qHTS assay to identify small molecules that stimulate interleukin-8 (IL-8) secretion (AID 651758; active = well fitted activation curve with a large enough effect in the signal ratio; the % refers to the signal ratio; also: 0% is about no effect); settings: HTRF ratio (665/615); series mostly up to 92.2 µM
Procedure, shortened: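 Secreted IL-8 measured by TR-FRET sandwich (cryptate and XL665 antibodies) from THP-1 cells exposed to compound overnight (16 hrs, 37 C).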

[17] = qHTS assay for environmental chemicals that activate the Aryl hydrocarbon Receptor (AhR) signaling pathway (AID 651777); settings: 1A2-DRE human hepatoma cells, luciferase, 24 h; stronger effect = higher value; also: % of control where 0% means no effect; nearly all actives have a fitted effect of over 15% in size
Procedure, shortened: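 Following a 24 hr incubation with test chemicals at 37 C and 5% CO2, 1A2-DRE human hepatoma cells received One-Glo reagent; after 30 min at room temperature, luciferase output reflected CYP1A2 induction via AhR.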

[18] = biological target: Peroxisome proliferator-activated receptor alpha (Homo sapiens) (UniProt Q07869); test: qHTS assay for small molecule agonists of the peroxisome proliferator-activated receptor alpha (PPARalpha) signaling pathway (AID 651778); settings: PathHunter PPARalpha complementation, chemiluminescence, 6 h; stronger effect = higher value; also: % of control where 0% means no effect
Procedure, shortened: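 Chemiluminescence from complemented enzyme reported PPARalpha activation in cells after 6 hr of compound treatment at 37 C. The detection reagent was incubated for 60 min at room temperature, and compounds were scored as agonists.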

[19] = qHTS assay for small molecule agonists of the antioxidant response element (ARE) signaling pathway measured by Nrf2-dependant transcriptional activity (AID 720636; active = well fitted curve in the direction sought with a large enough effect in the repeat runs; an effect the other way counts as inactive or inconclusive;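 also: HepG2 cells with an ARE-driven luciferase reporter; % of control where 0% means no effect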); settings: ARE-luc HepG2, Nrf2 luciferase reporter, 16 h; series mostly up to 92.4 µM
Procedure, shortened: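 ONE-Glo luminescence, read 30 min after reagent addition at room temperature, reflected ARE reporter activity in HepG2 cells that had been incubated with compound for 16 hr at 37 C in 1% dialyzed FBS.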

[20] = qHTS assay for small molecule antagonists of the retinoid-related orphan receptor gamma (ROR-gamma) signaling pathway - cell viability counter screen (AID 720652; active = well fitted curve in the direction sought with a large enough effect in the repeat runs; an effect the other way counts as inactive or inconclusive;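 also: CHO reporter cells with doxycycline-induced ROR-gamma expression; compound exposure lasted 16 hr before ATP read; % is scaled to controls: 0 for no effect and ±100 for the full control effect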); settings: RORgamma reporter cell line viability counter screen; series mostly up to 92.2 µM
Procedure, shortened: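 Counter screen in CHO cells carrying TET-inducible ROR-gamma and an ROR response element-luciferase reporter; cells plated 5 hr, compound pinned, doxycycline added, then 16 hr at 37 C. Viability read as intracellular ATP by CellTiter-Glo luminescence.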

Chain of Tumor necrosis factor (Homo sapiens) (P01375 whole entry, looked up): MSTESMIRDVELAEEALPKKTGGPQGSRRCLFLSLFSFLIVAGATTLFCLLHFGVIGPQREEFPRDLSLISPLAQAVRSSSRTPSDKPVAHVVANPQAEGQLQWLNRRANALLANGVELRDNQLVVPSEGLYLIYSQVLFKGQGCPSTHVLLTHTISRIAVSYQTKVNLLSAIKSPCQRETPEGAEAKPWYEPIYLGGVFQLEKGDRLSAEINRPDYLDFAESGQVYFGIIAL
Chain of Peroxisome proliferator-activated receptor alpha (Homo sapiens) (Q07869 whole entry, looked up): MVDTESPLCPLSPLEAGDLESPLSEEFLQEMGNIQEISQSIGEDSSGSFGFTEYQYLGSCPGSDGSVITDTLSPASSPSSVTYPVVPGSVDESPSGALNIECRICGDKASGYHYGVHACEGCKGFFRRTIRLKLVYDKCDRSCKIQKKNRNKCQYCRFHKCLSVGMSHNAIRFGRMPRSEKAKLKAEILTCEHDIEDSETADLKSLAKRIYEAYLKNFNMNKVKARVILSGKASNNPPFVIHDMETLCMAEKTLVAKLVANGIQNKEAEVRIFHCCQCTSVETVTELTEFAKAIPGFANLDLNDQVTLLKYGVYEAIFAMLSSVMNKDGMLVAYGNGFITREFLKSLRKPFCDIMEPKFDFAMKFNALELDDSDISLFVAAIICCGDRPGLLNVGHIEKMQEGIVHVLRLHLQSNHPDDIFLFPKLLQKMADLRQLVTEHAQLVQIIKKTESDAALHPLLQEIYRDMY

CN(C)CCOC(c1ccccc1)c1ccccc1 (tested in a mixture with another compound)
inactive: outcome [1] | outcome [2] | outcome [3] | outcome [4] | outcome [5] | outcome [6] | outcome [7] | outcome [8] | outcome [9] | outcome [10] | outcome [11] | outcome [12] | outcome [13] | outcome [14] | outcome [15] | outcome [16] | activation [17] 0.508% | max response [18] 0.237% | outcome [19] | outcome [20]
